VDR inhibitor: Inhibitors of the vitamin D receptor (VDR): qHTS; 0.93% of 400,000 active; AID 504847, 2011; VDR-SRC2-3 peptide fluorescence polarization, 2 h; Potency, µM, without a hit: max response, negative = inhibition, actives largely listed as inhibitors
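Signal is fluorescence polarization, reporting how far test compounds block the interaction of VDR with the SRC2-3 coregulator peptide after a 2 h room-temperature incubation.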
PLK1 PBD block: qHTS for Inhibitors of PLK1-PDB (polo-like kinase 1 - polo-box domain): Primary Screen | Serine/threonine-protein kinase PLK1 (Homo sapiens), P53350 | 2.8% of 360,000 active | Potency, µM, for inactives: max response, negative = inhibition, usual class: inhibitors | AID 720504, 2013 | Plk1 PBD binding of FITC phosphopeptide, fluorescence polarization; further: series mostly up to about 57 µM; nearly all actives have a fitted effect of over 65% in size
12-LOX inh: Primary qHTS assay for inhibitors of human arachidonate 12S-lipoxygenase (ALOX12): Round 2; Polyunsaturated fatty acid lipoxygenase ALOX12 (Homo sapiens), P18054; purified 12hLO, xylenol orange hydroperoxide absorbance; Potency, µM (top dose mostly 108 µM), without a hit: at the highest dose activity change, negative = inhibition, hits mostly inhibitors; 1.1% of 580,000 active; AID 1671190, 2021
Target sequence (P18054 whole entry, looked up): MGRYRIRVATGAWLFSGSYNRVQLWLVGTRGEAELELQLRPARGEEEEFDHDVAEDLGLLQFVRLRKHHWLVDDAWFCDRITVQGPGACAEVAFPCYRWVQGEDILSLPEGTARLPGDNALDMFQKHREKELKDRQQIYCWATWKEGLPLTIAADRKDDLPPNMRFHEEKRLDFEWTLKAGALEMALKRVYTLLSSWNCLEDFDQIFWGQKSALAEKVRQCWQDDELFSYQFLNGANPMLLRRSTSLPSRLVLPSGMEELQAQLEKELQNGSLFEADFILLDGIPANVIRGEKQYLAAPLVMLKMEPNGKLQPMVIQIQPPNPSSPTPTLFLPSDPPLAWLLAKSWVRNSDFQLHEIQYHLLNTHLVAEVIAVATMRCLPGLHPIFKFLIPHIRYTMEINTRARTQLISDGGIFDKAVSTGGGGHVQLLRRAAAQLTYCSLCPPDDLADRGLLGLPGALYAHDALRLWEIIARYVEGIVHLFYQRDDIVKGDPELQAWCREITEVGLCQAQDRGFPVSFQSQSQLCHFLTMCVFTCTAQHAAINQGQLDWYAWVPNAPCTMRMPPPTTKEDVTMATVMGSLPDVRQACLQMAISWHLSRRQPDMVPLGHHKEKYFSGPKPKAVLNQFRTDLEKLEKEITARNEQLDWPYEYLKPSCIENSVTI
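Purified human 12hLO at 150 nM in 25 mM Hepes, 0.01% Triton X-100, pH 7.0, preincubated 15 min at room temperature with compound. Reaction started with 40 uM arachidonic acid, 30 min at room temperature. Hydroperoxide measured by Fe-xylenol orange, 573/405 nm absorbance ratio.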
GCN5L2 inh: qHTS Assay for Inhibitors of GCN5L2 | Histone acetyltransferase KAT2A (Homo sapiens), Q92830 | GCN5L2 HAT assay, ThioGlo1 CoA-SH fluorescence | Potency, µM (doses to about 58.9 µM), for inactives: at the highest dose activity change, negative = inhibition, most hits filed as inhibitors | 0.21% of 390,000 active
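Preincubate 20nM GCN5L2 with compound 15 min, RT → add 50uM ThioGlo1 + 75uM H3(1-25) + 70uM acetyl-CoA → read fluorescence 0 and 20 min. Primary qHTS; fluorescent artifacts likely.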
* = called active by the depositor; i = inactive; ? = inconclusive; . = no result shown; ! = not confirmed by another sample; [ ] = another dose, or the depositor's remark. Most compounds without a hit are left out; they make up all but 3% or so of the library. The call rests on the fitted dose curve; in most records, active means well fitted curve in the direction sought with a large enough effect; inconclusive means small, poorly fitted or top-dose-only effect, or another doubt; inactive means no such curve, though single readings can be large; an effect the other way counts as inactive or inconclusive. On the % scale 0 is the no-effect control and ±100 the full control effect; potency means the concentration at half of the fitted maximal effect.

SMILES | VDR inhibitor | PLK1 PBD block | 12-LOX inh | GCN5L2 inh
Cc1ccc(NCc2ccc(O)c3ncccc23)cc1 | ? | 2.67µM* | 3.98µM* | -14.9%
COC(=O)CCC/C=C1/SCC(NC(=O)c2ccccc2)C1NC(C)=O (stereo unspecified) | 8.7% | -1.7% | 0.8% | -1.3%
CCCC(C)c1nnc(NC(=O)CS(=O)(=O)Cc2ccccc2)s1 (stereo unspecified) | ? | 14.1µM* | ? | 1.2%
Cc1cc(N2C(=O)C(O)=C(C(=O)c3cc4ccccc4o3)C2c2ccc(Br)cc2)no1 (stereo unspecified) | ? | 21.2µM* | 39.8µM* | ?
Cc1ccccc1-c1cc2nc(Nc3ccc(F)cc3)n(C)c(=O)c2s1 | . | 0.4% | ? | .
CCOc1ccc(-c2nc(CSCC(=O)NCC(OC)OC)c(C)o2)cc1 | . | . | 2.8% | .
CSc1nnnn1-c1ccc(C(=O)Nc2ccc(Br)c(C)c2)cc1 | . | . | -9.0% | .
S=c1[nH]nc(COc2ccc(Cl)cc2)n1Cc1ccco1 | -2.9% | ? | 39.8µM* | -7.2%
Cc1nc(CCN2C(=O)c3ccccc3C2=O)n[nH]1 | ? | 7.52µM* | 71.3% | -10.3%
S=C1NC2=C(CCC/C2=C\c2ccccc2)C(c2ccccc2)N1 (stereo unspecified) | 89.1µM* | ? | ? | 1.1%
O=C(NNS(=O)(=O)c1ccccc1[N+](=O)[O-])c1cccnc1 | ? | 26.7µM* | -5.8% | -4.5%
CN(C)CCCNC(=O)c1nc(CC(=O)Nc2cccc3ncccc23)no1 | . | . | 44.0% | .
Cc1oc2c(c1C(=O)NC1CCN(C)CC1)CN(Cc1ccc(F)cc1)CC2 | . | . | -4.2% | .
COc1cccc(CNC(=O)c2cc(C)cc(C)c2)c1 | . | . | -24.7% | .
COc1ccccc1CC(=O)N1CCc2c(nc3cc[nH]n3c2=O)C1 | . | . | 33.7% | .
FC(F)(F)c1cnc(Sc2nnc3ccccn23)c(Cl)c1 | . | . | -6.7% | .
CC(=O)N1CC23C=CC(CC2CC12CCCCCC2)O3 (stereo unspecified) | ? | 8.44µM* | 1.7% | -3.3%
COc1ccc(Cc2c(-c3cccc(Cl)c3)nc3ccc(C)cn23)c(C)c1 | . | -3.4% | 10µM* | .
CC1CCc2c(sc(/N=C/c3cccnc3)c2C(N)=O)C1 (stereo unspecified) | -15.8% | ? | 31.6µM* | -3.4%
CC(C)(CNC(=O)NCC1CCCC1)C(N)=O | . | . | 7.2% | .
CC1=CC(=O)C=C(C)C1=NOC(=O)/C=C\c1ccccc1 | 2.4% | 1.34µM* | -11.6% | -4.3%
Cc1ccc(C(=O)OCC(=O)c2ccco2)s1 | . | . | 31.6µM* | .
CN(C(=O)CSc1nc2ccccc2o1)C1CCS(=O)(=O)C1 (stereo unspecified) | -9.5% | -12.3% | ? | -7.2%
Cn1c(CCC(=O)O)nc2cc(S(=O)(=O)N3CCCC3)ccc21 | 3.9% | 8.4% | -12.3% | -1.8%
COc1cc([N+](=O)[O-])ccc1N=Nc1c(N)[nH]n(-c2ccccc2)c1=O | -19.0% | 29.9µM* | -27.1% | -0.4%
SMILES | VDR inhibitor | PLK1 PBD block | 12-LOX inh | GCN5L2 inh
CCCCC1=CC2=CC(=O)C(C)(OC(=O)CCc3ccccc3)C(=O)C2=CO1 (stereo unspecified) | -0.8% | ? | 12.6µM* | 1.9%
COc1ccc(CCNC(=O)Nc2ccc3c(c2)c(=O)n(C)n3Cc2ccc(Cl)cc2)cc1OC | . | -12.5% | ? | .
O=c1c2c(-c3cccs3)csc2[nH]c(=S)n1-c1ccccc1 | 12.8% | 21.2µM* | ? | 18.8%
CCNC(=O)NC(=O)COC(=O)c1cc(-c2ccco2)nc2ccccc12 | . | . | 6.31µM* | .
Cc1cc(Cl)n2c(nc3cc(F)c(F)cc32)c1C#N | 15.8µM* | ? | -5.4% | -7.6%
O=C(NC1CCc2ccccc21)c1cc(Br)ccc1Cl (stereo unspecified) | . | . | 22.8% | .
COc1ccc(C(=O)NC2CCCCC2)cc1 | . | . | 7.9% | .
COc1cccc2cc(-c3cc(=O)oc4c(C)c(C)ccc34)oc12 | . | . | -23.4% | .
C/C(=N\NC(N)=S)C1=CCC2C3CC[C@H]4CC(O)CC[C@]4(C)C3CC[C@]12C (stereo partly specified) | ? | 16.8µM* | -16.0% | 8.5%
COc1ccc(N=N/C(=C\O)C(=O)c2ccco2)cc1 | -5.8% | 26.7µM* | ? | -10.1%
Cc1nn(C)c(C)c1CNCc1ccnc(N2CCOCC2)c1 | . | . | 11.2µM* | .
Cc1cccc(N2C(=O)CC(Sc3nccc(C)n3)C2=O)c1 (stereo unspecified) | -5.1% | -15.6% | 14.1% | -6.1%
CCOC(=O)c1c(O)c(Cl)c(C)[nH]c1=O | 5.3% | 26.7µM* | ? | -4.9%
CC(=O)N(c1ccccc1C)C1CCCC1 | -11.7% | 2.6% | -1.5% | -3.6%
CC(=O)Nc1ccc(S(=O)(=O)NNC(=O)c2cccc([N+](=O)[O-])c2)cc1 | -4.7% | -13.5% | 0.0% | -7.7%
Cc1ncn[nH]1 | . | . | -2.5% | .
CC1CCN(c2ccc3nnc(CCC(=O)NC(C)CCc4ccco4)n3n2)CC1 (stereo unspecified) | . | . | 7.4% | .
O=C(CSc1ncc(C(F)(F)F)cc1Cl)N1CCNC1=O | -12.4% | 26.7µM* | 89.1% | 0.3%
N#CC1=C2SCC(O)(c3ccccc3)N2C(=O)CC1c1ccccc1 (stereo unspecified) | 21.6% | -11.9% | -10.6% | -8.4%
O=C(Cn1ncc2ccccc2c1=O)NC1CCCc2c1[nH]c1ccccc21 (stereo unspecified) | . | . | 28.2µM* | .
O=C(O)CN1C(=O)/C(=C\c2cccc(OCc3ccccc3F)c2)SC1=S | ? | 29.9µM* | 39.8µM* | -24.5%
CC(C)=C1C2CCC1C(C(=O)Nc1sc(C)c(-c3ccc(C(C)C)cc3)c1C(N)=O)C2C(=O)O (stereo unspecified) | -13.0% | 29.9µM* | ? | -13.1%
COc1ccc(Br)cc1S(=O)(=O)Nc1ncccc1C | -0.4% | 29.9µM* | -8.4% | -0.9%
CCOC(=O)C1CCCN(C2=NC(=O)/C(=C/c3ccc(OC)cc3OC)S2)C1 (stereo unspecified) | ? | 18.9µM* | ? | -1.1%
COc1ccc(OCCN(C)C(=O)c2nn(C)c(=O)c3ccccc23)cc1 | . | . | -10.7% | .
SMILES | VDR inhibitor | PLK1 PBD block | 12-LOX inh | GCN5L2 inh
COc1cc(C(=S)N2CCCCC2)ccc1O | -13.1% | ? | -11.1% | -1.9%[0.501 µM]
CCCC(=O)c1cc(O)c(O)cc1O | . | . | 1.65µM* | .
Cn1ccc2c(N(Cc3ccccc3)Cc3ccccc3)cc3c(c21)C1CCC3O1 (stereo unspecified) | . | -27.5% | 11.2µM* | .
FC(F)(F)c1ccccc1Cc1c(-c2ccc(Cl)cc2)nc2ccc(Br)cn12 | . | -18.2% | 39.8µM* | .
O=S1CCNc2ccccc21 (stereo unspecified) | . | . | 50.1% | .
O=C1NC(C(=O)O)=CC(c2ccc([N+](=O)[O-])cc2)N1 (stereo unspecified) | -26.4% | -3.8% | ? | -20.7%

High-throughput results: PubChem, National Center for Advancing Translational Sciences (NCATS)
